Source: PubChem BioAssay (NCI)
The panel holds about 83,000 compounds, 20% with a hit somewhere; the sample as a whole holds those more often.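 A percent growth of 40 corresponds to 60% growth inhibition; 0 means no net growth; -100 means all cells died. Active threshold: below 10.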

Tests used:
Test in all cases: NCI-60 one-dose screen, 48 h (100 = growth as untreated, 0 = no growth, -100 = all killed)
Conditions in all cases: 10 µM unless noted
DU-145 prostate = system: DU-145 prostate
K-562 leukemia = system: K-562 leukemia
MDA-MB-231 breast = system: MDA-MB-231 breast
RXF 393 renal = system: RXF 393 renal
SF-268 CNS = system: SF-268 CNS
SF-539 CNS = system: SF-539 CNS
UACC-257 melanoma = system: UACC-257 melanoma
M14 melanoma = system: M14 melanoma
HCT-15 colon = system: HCT-15 colon
HT29 colon = system: HT29 colon
SNB-75 CNS = system: SNB-75 CNS
SNB-19 CNS = system: SNB-19 CNS
PC-3 prostate = system: PC-3 prostate
SK-MEL-5 melanoma = system: SK-MEL-5 melanoma
UACC-62 melanoma = system: UACC-62 melanoma
LOX IMVI melanoma = system: LOX IMVI melanoma
SK-MEL-28 melanoma = system: SK-MEL-28 melanoma
MALME-3M melanoma = system: MALME-3M melanoma
SF-295 CNS = system: SF-295 CNS
U251 CNS = system: U251 CNS

Measured: growth

N#CC(C#N)N=Nc1cc(Cl)ccc1Cl
inactive: DU-145 prostate 111% | K-562 leukemia 95.3% | MDA-MB-231 breast 91.7% | RXF 393 renal 115% | SF-268 CNS 95% | SF-539 CNS 99.8% | UACC-257 melanoma 92% | M14 melanoma 98.5% | HCT-15 colon 101% | HT29 colon 101% | SNB-75 CNS 74.8% | SNB-19 CNS 93.6% | PC-3 prostate 106% | SK-MEL-5 melanoma 106% | UACC-62 melanoma 99.1% | LOX IMVI melanoma 109% | SK-MEL-28 melanoma 109%

CCCCCCCCCCCCCCCc1ccc(N)c(OC2OC(CO)C(O)C(O)C2O)c1 (configuration not stated)
inactive: DU-145 prostate 119% | K-562 leukemia 83.4% | MALME-3M melanoma 22.5% | MDA-MB-231 breast 70% | SF-268 CNS 99% | SF-295 CNS 92.2% | SF-539 CNS 93.4% | UACC-257 melanoma 51.5% | M14 melanoma 82.5% | HCT-15 colon 98.4% | HT29 colon 103% | SNB-19 CNS 101% | U251 CNS 89.7% | PC-3 prostate 58.3% | SK-MEL-5 melanoma 111% | UACC-62 melanoma 76.3% | LOX IMVI melanoma 86.3% | SK-MEL-28 melanoma 112%

Cl
inactive: DU-145 prostate 119% | MALME-3M melanoma 116% | MDA-MB-231 breast 115% | RXF 393 renal 117% | SF-268 CNS 116% | SF-295 CNS 99.2% | SF-539 CNS 111% | UACC-257 melanoma 105% | M14 melanoma 107% | HCT-15 colon 102% | HT29 colon 106% | SNB-75 CNS 96.9% | SNB-19 CNS 99.3% | U251 CNS 102% | PC-3 prostate 106% | SK-MEL-5 melanoma 105% | UACC-62 melanoma 105% | LOX IMVI melanoma 97% | SK-MEL-28 melanoma 136%

Oc1ccc(Cc2ccccc2Cl)c(O)c1
inactive: K-562 leukemia 91.5% | MDA-MB-231 breast 71.7% | RXF 393 renal 83.9% | SF-539 CNS 93.9% | UACC-257 melanoma 93.2% | M14 melanoma 99.1% | HCT-15 colon 97.2% | HT29 colon 106% | SNB-75 CNS 80.5% | SNB-19 CNS 100% | PC-3 prostate 82.5% | SK-MEL-5 melanoma 97.7% | UACC-62 melanoma 85.7% | LOX IMVI melanoma 86.3% | SK-MEL-28 melanoma 110%

OCC1OC(O)C(O)C(O)C1O (configuration not stated)
inactive: DU-145 prostate 120% | K-562 leukemia 110% | MALME-3M melanoma 180% | MDA-MB-231 breast 116% | RXF 393 renal 124% | SF-268 CNS 102% | SF-295 CNS 102% | SF-539 CNS 102% | UACC-257 melanoma 114% | M14 melanoma 101% | HCT-15 colon 97.2% | HT29 colon 92.5% | SNB-19 CNS 107% | PC-3 prostate 92.2% | SK-MEL-5 melanoma 110% | UACC-62 melanoma 117% | LOX IMVI melanoma 100%

Fc1ccc([I+]c2ccc(F)cc2)cc1
inactive: DU-145 prostate 92.1% | K-562 leukemia 43.2% | MALME-3M melanoma 61.1% | RXF 393 renal 101% | SF-268 CNS 58.9% | SF-295 CNS 95.4% | SF-539 CNS 62.1% | UACC-257 melanoma 85.5% | M14 melanoma 79% | HCT-15 colon 94.3% | HT29 colon 38.2% | SNB-75 CNS 80% | SNB-19 CNS 70% | PC-3 prostate 63.5% | SK-MEL-5 melanoma 52.2% | UACC-62 melanoma 82.5% | LOX IMVI melanoma 47.9% | SK-MEL-28 melanoma 95.8%

OCCN1CCCCCCC1
inactive: DU-145 prostate 113% | K-562 leukemia 105% | MALME-3M melanoma 96% | MDA-MB-231 breast 99.5% | RXF 393 renal 100% | SF-268 CNS 107% | SF-295 CNS 95.9% | SF-539 CNS 98.7% | M14 melanoma 92.3% | HCT-15 colon 91.4% | HT29 colon 106% | SNB-75 CNS 115% | SNB-19 CNS 101% | PC-3 prostate 93.5% | SK-MEL-5 melanoma 102% | UACC-62 melanoma 101% | LOX IMVI melanoma 103% | SK-MEL-28 melanoma 104%
